Reference: the supplement of paper PMC10849652
The full data set covers some 8,800 targets. This sample favours those with a hit. About 0.5% of all pairs of compound and target were hits. Unmarked numbers belong to inactive results.

Experiments:
Assay in all cases: log2 fold change, soluble protein after heating vs DMSO (PISA); higher = thermal stabilisation; K562 lysate, 10 uM; active = over 0.2 and 3.5 SD of the protein, either way, in both replicates (recomputed)
[1] = compound: C#Cc1cccc(Nc2ncnc3cc(OCCOC)c(OCCOC)cc23)c1 [erlotinib]
Method in brief: (§1)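 Log-two fold change in thermal stability relative to solvent controls is reported from duplicates. For each sample, crude K562 extract from dounce-homogenised pellets in PBS pH 7.4 with 1 mM MgCl2, at 1 mg/mL protein, was treated with 10 μM compound for 30 min. Aliquots heated for 3 min across 48°C-58°C were pooled, brought to 0.5% NP-40 at 4°C and cleared at 21,000xg for 90 min. The supernatant was quantified by TMTpro 16plex LC-MS/MS with channel sums equalised.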

[2] = compound: C/C(=N\NC(=O)C1=CC(=CC=C1)S(=O)(=O)N2CCOCC2)/C3=C(C=CC(=C3)Cl)O
Method in brief: as §1

[3] = compound: C1=CC(=CC=C1C2=NC3=C(N2)C=C(C=C3)C(=O)N)OC4=CC=C(C=C4)Cl
Method in brief: as §1

[4] = compound: C1=CC2=C(C=CC(=C2)/C=C\3/C(=O)NC(=NCC4=CC=CS4)S3)N=C1
Method in brief: as §1

[5] = compound: C1=CC2=NC=CN=C2C=C1/C=C/3\C(=O)NC(=O)S3
Method in brief: as §1

[6] = compound: C1=CC=C(C=C1)C2=NC(=C(N2)C3=CC=NC=C3)C4=CC(=C(C=C4)Cl)O
Method in brief: as §1

[7] = compound: C1=CC=C2C(=C1)C3=NNC4=CC=CC(=C43)C2=O
Method in brief: as §1

[8] = compound: C1CCN(C1)C(=O)NC2=CC=CC(=C2)NC3=NC=C(C(=N3)NCCC4=CN=CN4)Br
Method in brief: as §1

[9] = compound: C1CN(CCC1(CC2=CC=C(C=C2)Cl)N)C3=NC=NC4=C3C=CN4
Method in brief: as §1

[10] = compound: C1COCCN1CCN2C3=CC=CC=C3N=C2NC(=O)C4=CC(=CC=C4)[N+](=O)[O-] [IRAK-1-4 Inhibitor I]
Method in brief: as §1

[11] = compound: C=CC(=O)N1CCC[C@@H](n2nc(-c3ccc(Oc4ccccc4)cc3)c3c(N)ncnc32)C1 [ibrutinib]
Method in brief: as §1

[12] = compound: CC(=O)c1cnc2ccc(-c3cc(Cl)c(O)c(Cl)c3)nc2c1N[C@H]1CC[C@H](CN(C)C)CC1
Method in brief: as §1

[13] = compound: CC(C)(C)Cn1c(N)nc2ccc(-c3[nH]c(C(C)(C)C)nc3-c3ccc(F)cc3)nc21 [ralimetinib]
Method in brief: as §1

[14] = compound: CC(C)(O)CC(=O)NCCn1ccc2ncnc(Nc3ccc(Oc4cccc(C(F)(F)F)c4)c(Cl)c3)c21
Method in brief: as §1

[15] = compound: CC(C)C1=C2N=C(C=C(N2N=C1)NCC3=CC=CC=C3)NCCCCCCN
Method in brief: as §1

[16] = compound: CC1=C(C(CC(=O)N1)C2=CC=C(C=C2)C(F)(F)F)C(=O)NC3=C(C=C4C(=C3)C=NN4)F
Method in brief: as §1

[17] = compound: CC1=C(C2=C(C=C1)C(=O)C3=CC=CC=C3N2CCCN)C
Method in brief: as §1

[18] = compound: CC1=C(C=C(C=C1)NC(=O)C2=CC(=CC=C2)C(C)(C)C#N)NC3=CC4=C(C=C3)N=CN(C4=O)C
Method in brief: as §1

[19] = compound: CC1=C(C=C(C=C1)NC(=O)C2=CC(=CC=C2)N(C)C)NC(=O)C3=CC=C(C=C3)O
Method in brief: as §1

[20] = compound: CC1=CC=C(C=C1)SC2=C3C=C(SC3=CN=C2)C(=O)N
Method in brief: as §1

Sequence of UniProt Q9H6R7 (Q9H6R7 whole entry, looked up): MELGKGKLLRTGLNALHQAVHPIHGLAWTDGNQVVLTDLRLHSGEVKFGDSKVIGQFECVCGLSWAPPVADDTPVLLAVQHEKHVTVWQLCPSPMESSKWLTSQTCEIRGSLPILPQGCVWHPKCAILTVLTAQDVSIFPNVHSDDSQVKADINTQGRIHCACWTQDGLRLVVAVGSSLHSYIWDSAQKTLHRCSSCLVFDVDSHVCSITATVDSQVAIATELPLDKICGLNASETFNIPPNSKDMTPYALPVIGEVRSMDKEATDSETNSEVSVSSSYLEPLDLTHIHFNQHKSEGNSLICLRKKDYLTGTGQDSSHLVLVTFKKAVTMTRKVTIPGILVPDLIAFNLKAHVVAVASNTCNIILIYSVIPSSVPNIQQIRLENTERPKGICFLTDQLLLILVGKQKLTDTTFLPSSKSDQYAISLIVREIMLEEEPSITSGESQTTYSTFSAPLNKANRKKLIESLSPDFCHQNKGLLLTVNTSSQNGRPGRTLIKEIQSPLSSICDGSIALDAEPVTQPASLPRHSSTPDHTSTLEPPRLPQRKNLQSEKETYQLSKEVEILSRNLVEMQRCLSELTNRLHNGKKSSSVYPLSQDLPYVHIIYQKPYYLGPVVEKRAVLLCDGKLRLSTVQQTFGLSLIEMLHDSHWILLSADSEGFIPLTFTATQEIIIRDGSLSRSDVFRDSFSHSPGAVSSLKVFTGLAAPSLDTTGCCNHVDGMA
Sequence of UniProt P49750 (P49750 whole entry, looked up): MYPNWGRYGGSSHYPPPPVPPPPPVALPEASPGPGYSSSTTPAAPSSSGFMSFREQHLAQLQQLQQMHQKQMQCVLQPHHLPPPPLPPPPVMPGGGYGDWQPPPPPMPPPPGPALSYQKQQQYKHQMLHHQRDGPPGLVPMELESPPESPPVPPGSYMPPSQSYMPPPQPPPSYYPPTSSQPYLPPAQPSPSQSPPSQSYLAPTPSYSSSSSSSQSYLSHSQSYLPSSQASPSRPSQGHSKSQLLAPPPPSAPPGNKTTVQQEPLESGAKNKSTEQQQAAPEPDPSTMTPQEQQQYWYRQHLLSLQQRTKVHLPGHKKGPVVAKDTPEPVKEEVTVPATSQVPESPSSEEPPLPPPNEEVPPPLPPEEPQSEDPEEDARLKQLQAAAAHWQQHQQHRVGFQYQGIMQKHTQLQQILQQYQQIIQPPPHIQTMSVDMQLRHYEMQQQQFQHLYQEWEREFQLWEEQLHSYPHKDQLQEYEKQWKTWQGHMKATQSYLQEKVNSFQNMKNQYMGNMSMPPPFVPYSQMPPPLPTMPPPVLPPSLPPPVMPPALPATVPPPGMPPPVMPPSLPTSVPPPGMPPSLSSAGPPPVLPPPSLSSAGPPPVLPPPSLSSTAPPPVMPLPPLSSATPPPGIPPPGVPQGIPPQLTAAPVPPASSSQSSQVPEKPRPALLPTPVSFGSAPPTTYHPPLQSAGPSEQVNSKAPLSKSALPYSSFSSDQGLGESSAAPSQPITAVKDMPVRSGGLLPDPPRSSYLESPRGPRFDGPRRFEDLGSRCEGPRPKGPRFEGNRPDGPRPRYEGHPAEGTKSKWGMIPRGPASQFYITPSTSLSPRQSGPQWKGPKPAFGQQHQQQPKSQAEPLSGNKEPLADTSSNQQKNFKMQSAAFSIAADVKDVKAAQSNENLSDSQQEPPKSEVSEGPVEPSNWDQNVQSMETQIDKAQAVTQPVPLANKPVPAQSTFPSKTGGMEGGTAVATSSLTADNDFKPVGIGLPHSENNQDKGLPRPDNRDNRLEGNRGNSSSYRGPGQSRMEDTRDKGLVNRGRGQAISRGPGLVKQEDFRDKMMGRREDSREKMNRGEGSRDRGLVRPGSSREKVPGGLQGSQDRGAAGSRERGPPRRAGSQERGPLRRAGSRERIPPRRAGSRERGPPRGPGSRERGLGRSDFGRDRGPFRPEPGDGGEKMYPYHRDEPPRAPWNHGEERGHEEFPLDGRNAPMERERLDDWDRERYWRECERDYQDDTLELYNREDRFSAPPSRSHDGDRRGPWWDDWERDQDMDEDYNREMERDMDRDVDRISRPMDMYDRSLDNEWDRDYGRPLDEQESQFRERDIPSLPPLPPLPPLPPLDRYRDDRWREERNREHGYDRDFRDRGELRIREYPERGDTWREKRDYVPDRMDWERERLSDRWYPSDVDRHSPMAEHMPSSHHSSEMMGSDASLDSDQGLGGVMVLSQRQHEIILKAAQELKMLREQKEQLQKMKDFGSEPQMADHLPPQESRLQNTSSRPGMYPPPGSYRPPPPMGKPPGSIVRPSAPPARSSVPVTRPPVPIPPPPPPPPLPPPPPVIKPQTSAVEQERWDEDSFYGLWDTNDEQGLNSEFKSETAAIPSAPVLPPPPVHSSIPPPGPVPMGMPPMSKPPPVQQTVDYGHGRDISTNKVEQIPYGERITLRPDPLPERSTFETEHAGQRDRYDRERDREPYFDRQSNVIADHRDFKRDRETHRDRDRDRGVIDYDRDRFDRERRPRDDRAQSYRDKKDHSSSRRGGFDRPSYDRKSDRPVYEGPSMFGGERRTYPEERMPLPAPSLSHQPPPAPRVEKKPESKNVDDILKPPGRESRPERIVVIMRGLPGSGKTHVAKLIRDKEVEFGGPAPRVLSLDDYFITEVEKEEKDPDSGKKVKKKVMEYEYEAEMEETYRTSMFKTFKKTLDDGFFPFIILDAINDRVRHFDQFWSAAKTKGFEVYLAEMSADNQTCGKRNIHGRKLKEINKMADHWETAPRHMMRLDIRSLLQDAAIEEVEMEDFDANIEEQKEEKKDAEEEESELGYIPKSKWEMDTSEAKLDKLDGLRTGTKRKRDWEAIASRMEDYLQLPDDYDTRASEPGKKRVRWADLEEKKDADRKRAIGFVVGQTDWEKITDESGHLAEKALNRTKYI
Sequence of UniProt Q5T200 (Q5T200 whole entry, looked up): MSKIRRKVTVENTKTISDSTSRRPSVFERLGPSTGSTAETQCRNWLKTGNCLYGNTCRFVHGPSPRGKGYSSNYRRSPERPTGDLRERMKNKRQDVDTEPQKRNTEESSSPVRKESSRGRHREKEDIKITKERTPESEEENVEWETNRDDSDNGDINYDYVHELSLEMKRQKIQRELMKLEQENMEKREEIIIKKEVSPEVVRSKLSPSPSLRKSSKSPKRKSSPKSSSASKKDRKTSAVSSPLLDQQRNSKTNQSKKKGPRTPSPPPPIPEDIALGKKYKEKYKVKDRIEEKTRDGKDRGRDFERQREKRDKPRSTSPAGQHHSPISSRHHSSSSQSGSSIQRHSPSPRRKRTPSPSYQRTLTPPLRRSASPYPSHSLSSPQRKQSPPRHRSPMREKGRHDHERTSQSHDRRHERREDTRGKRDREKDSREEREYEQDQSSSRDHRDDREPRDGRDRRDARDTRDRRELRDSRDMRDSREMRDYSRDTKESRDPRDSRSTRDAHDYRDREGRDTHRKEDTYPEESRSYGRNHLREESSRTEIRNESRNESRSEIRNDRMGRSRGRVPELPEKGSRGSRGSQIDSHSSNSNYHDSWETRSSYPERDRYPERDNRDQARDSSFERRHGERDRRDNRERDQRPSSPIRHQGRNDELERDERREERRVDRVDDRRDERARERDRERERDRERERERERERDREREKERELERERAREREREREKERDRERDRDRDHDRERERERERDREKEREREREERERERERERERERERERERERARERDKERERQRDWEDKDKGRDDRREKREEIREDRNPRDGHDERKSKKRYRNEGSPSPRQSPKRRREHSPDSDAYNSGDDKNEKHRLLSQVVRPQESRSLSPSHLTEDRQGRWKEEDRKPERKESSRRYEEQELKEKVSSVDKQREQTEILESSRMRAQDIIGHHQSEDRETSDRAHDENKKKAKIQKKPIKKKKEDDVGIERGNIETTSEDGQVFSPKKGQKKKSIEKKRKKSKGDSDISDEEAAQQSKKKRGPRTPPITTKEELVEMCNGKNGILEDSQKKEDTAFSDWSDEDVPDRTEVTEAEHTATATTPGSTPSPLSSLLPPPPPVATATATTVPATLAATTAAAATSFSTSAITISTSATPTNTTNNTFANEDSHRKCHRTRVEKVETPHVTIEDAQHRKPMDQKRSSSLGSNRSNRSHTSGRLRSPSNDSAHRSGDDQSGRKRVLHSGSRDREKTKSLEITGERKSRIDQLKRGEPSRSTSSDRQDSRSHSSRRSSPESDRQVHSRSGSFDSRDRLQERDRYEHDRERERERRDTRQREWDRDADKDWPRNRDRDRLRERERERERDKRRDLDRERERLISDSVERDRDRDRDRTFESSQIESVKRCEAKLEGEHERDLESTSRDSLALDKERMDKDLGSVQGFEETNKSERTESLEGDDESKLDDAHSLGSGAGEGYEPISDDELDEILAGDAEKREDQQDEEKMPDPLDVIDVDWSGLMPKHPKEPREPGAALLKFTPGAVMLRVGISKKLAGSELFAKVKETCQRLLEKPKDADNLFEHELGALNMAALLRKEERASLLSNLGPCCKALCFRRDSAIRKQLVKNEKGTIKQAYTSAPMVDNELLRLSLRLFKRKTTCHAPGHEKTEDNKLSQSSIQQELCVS
Sequence of UniProt Q96GY0 (Q96GY0 whole entry, looked up): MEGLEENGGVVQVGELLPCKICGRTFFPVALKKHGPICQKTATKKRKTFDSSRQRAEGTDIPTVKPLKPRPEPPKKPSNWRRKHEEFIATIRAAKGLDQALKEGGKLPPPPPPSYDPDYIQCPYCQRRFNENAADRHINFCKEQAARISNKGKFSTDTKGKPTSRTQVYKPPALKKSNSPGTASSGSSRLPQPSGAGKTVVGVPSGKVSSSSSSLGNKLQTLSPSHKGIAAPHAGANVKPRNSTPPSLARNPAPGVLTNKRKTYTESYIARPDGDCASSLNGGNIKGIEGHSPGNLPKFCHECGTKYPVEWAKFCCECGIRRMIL

Target | log2 fold change [1] | log2 fold change [2] | log2 fold change [3] | log2 fold change [4] | log2 fold change [5] | log2 fold change [6] | log2 fold change [7] | log2 fold change [8] | log2 fold change [9] | log2 fold change [10] | log2 fold change [11] | log2 fold change [12] | log2 fold change [13] | log2 fold change [14] | log2 fold change [15] | log2 fold change [16] | log2 fold change [17] | log2 fold change [18] | log2 fold change [19] | log2 fold change [20]
UTP3 (UniProt Q9NQZ2) | -0.051 | -1.41 | -0.088 | -0.063 | -0.039 | -0.018 | 0.021 | -0.067 | -0.09 | -0.041 | 0.053 | 0.001 | 0.055 | -0.051 | -0.058 | 0.026 | -0.123 | -0.016 | -0.023 | -0.018
ZC3H13 (UniProt Q5T200) | 0.081 | 0.003 | 0.034 | -0.027 | -0.071 | 0.075 | -0.045 | -0.016 | -0.043 | 0.007 | 0.046 | 0.009 | -0.003 | -0.072 | 0.058 | -0.101 | 0.046 | 0.08 | -0.01 | -0.022
WDR62 isoform 4 (UniProt O43379) | 0.017 | -0.027 | -0.018 | -0.007 | -0.012 | 0.017 | -0.052 | 0.024 | -0.008 | 0.011 | -0.023 | 0.027 | 0.013 | -0.051 | -0.007 | 0.033 | -0.016 | 0.023 | -0.002 | -0.029
XPO6 (UniProt Q96QU8) | 0.091 | -0.024 | -0.028 | 0.031 | -0.012 | -0.003 | -0.072 | -0.007 | -0.028 | 0.003 | -0.013 | 0.018 | 0.006 | -0.006 | -0.033 | -0.003 | -0.024 | 0.028 | 0.062 | -0.006
VRK1 (UniProt Q99986) | 0.009 | -0.05 | 0.002 | 0.049 | 0.015 | 0.024 | -0.02 | 0 | 0.02 | -0.02 | 0.008 | 0.035 | 0.122 | 0.005 | -0.008 | -0.013 | 0.007 | -0.015 | 0.018 | 0.003
ZC2HC1A (UniProt Q96GY0) | 0 | -0.134 | 0.058 | 0.18 | 0.073 | -0.043 | -0.1 | -0.054 | 0.009 | -0.012 | -0.029 | -0.006 | 0.037 | -0.056 | -0.038 | -0.016 | -0.076 | 0.045 | -0.003 | 0.006
YLPM1 (UniProt P49750) | 0.026 | -0.04 | 0.035 | -0.043 | -0.018 | -0.004 | 0.022 | 0.044 | 0.019 | 0.027 | 0.028 | -0.044 | -0.002 | 0.022 | -0.006 | 0.301 (active) | -0.031 | -0.017 | 0 | -0.046
VPS39 (UniProt Q96JC1) | 0.015 | -0.022 | -0.005 | -0.003 | -0.002 | 0.015 | -0.007 | -0.034 | 0.031 | 0.019 | 0 | 0.021 | -0.012 | -0.056 | -0.004 | 0.014 | 0 | 0.016 | -0.014 | -0.005
ZNHIT6 (UniProt Q9NWK9) | 0.059 | 0.475 | 0.062 | 0.024 | -0.007 | -0.008 | -0.068 | 0 | 0.014 | 0.003 | -0.01 | -0.097 | -0.032 | 0.005 | 0.001 | 0.036 | -0.02 | 0.032 | 0.018 | -0.029
WDCP (UniProt Q9H6R7) | -0.06 | 0.091 | 0.079 | 0.018 | 0.024 | 0 | -0.011 | -0.022 | 0.002 | 0.024 | 0.021 | 0.021 | -0.006 | -0.045 | -0.027 | -0.023 | -0.041 | 0 | 0.01 | 0.049
USP48 isoform 8 (UniProt Q86UV5) | 0.001 | -0.059 | -0.011 | -0.008 | 0.005 | 0.02 | -0.02 | 0 | 0.018 | -0.014 | -0.02 | -0.014 | 0.004 | 0 | -0.005 | 0.007 | -0.005 | 0.001 | 0 | -0.01
ZMYND8 isoform 19 (UniProt Q9ULU4) | -0.012 | -0.058 | 0.023 | 0.011 | -0.037 | 0.024 | -0.077 | -0.021 | 0.018 | -0.025 | 0.111 | -0.02 | 0.047 | 0.007 | 0.002 | 0.007 | 0.027 | 0.02 | 0.011 | 0.037
VPS18 (UniProt Q9P253) | 0.018 | 0.056 | -0.032 | -0.021 | -0.016 | 0.051 | -0.076 | -0.017 | 0.053 | -0.034 | -0.007 | -0.026 | 0.038 | -0.065 | -0.022 | 0.004 | -0.046 | -0.004 | -0.041 | 0.009
VCPIP1 (UniProt Q96JH7) | -0.054 | -0.04 | -0.002 | 0.053 | -0.037 | 0.041 | 0.006 | 0 | 0.038 | -0.035 | 0.002 | 0.01 | 0.009 | 0.011 | -0.029 | -0.021 | -0.05 | -0.007 | 0.048 | -0.017
WRN (UniProt Q14191) | -0.003 | -0.048 | 0.005 | 0.006 | 0.057 | 0.011 | -0.077 | 0.02 | -0.012 | -0.013 | 0.02 | -0.008 | 0.021 | -0.055 | -0.016 | 0.023 | 0.019 | -0.016 | 0.016 | -0.048
WAC (UniProt Q9BTA9) | 0.027 | 0.004 | 0.027 | 0.092 | -0.064 | 0.008 | -0.076 | 0.051 | 0.015 | -0.006 | -0.062 | -0.008 | -0.012 | -0.054 | -0.009 | 0.046 | 0.034 | -0.016 | 0.022 | 0.004
